Laboratory results reported in PubChem BioAssay (Tox21).
Several values for one entry are separate records, joined by “and”; a condition that tells them apart may be missing. Identical values can stand only once. Where a structure was tested more than once in an assay, its records may differ in their call. Activity calls are given as the source filed them. Where a call stands in place of a potency, no number is given. Unless noted, calls follow the shape of the dose curve; as a rule, active = well fitted curve in the direction sought with a large enough effect in the repeat runs; inconclusive = weak or mixed curves; inactive = no such curve, though single readings can be large; an effect the other way counts as inactive or inconclusive.

Columns and labels:
[1] = qHTS assay to identify small molecule antagonists of the thyroid receptor (TR) signaling pathway (AID 743065); conditions: GH3.TRE-Luc, T3-stimulated luciferase inhibition, 23.5 h; series mostly up to 70.3 µM; also: potency is read from the fitted curve at half-maximal effect; nearly all actives have a fitted effect of over 55% in size
In short: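 GH3.TRE-Luc rat pituitary cells carrying two TR response elements driving luciferase were plated for 4 h, given compound plus 1 nM T3 (final), and incubated 23.5 h at 37 C. ONE-Glo luminescence measured reporter inhibition; CellTiter-Fluor fluorescence tracked cytotoxicity.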

[2] = qHTS assay to identify small molecule antagonists of the estrogen receptor alpha (ER-alpha) signaling pathway - cell viability counter screen (AID 743074; calls by dose curve; also: nearly all actives have a fitted effect of over 45% in size; also: potency is read from the fitted curve at half-maximal effect); conditions: ERalpha-bla HEK293 viability, CellTiter-Glo luminescence, 18 h; series mostly up to 69.4 µM
[3] = target: Estrogen receptor (Homo sapiens) (UniProt P03372); assay: qHTS assay to identify small molecule agonists of the estrogen receptor alpha (ER-alpha) signaling pathway (AID 743075; calls by dose curve; also: potency is read from the fitted curve at half-maximal effect); conditions: HEK293 ER-alpha-UAS-bla, beta-lactamase FRET ratio, 18 h; series mostly up to 70.1 µM
Estrogen receptor (Homo sapiens), sequence (P03372 whole entry, looked up): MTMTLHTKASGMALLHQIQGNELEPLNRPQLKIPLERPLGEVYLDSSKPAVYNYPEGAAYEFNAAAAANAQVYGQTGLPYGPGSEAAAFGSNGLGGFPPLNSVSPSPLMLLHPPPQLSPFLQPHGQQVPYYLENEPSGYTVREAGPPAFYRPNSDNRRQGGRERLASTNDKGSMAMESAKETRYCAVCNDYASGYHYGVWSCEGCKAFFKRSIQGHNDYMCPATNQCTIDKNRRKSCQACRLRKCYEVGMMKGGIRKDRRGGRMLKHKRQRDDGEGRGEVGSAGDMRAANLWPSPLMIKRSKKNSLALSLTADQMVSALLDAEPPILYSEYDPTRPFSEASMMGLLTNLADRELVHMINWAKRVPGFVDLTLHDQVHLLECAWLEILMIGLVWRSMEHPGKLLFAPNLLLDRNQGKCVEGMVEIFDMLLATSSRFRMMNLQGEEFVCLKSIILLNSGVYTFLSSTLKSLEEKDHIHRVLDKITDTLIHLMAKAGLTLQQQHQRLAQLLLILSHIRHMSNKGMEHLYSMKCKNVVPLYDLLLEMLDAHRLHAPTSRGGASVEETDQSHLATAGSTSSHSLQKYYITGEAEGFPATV

[4] = target: Estrogen receptor (Homo sapiens) (UniProt P03372); assay: qHTS assay to identify small molecule agonists of the estrogen receptor alpha (ER-alpha) signaling pathway using the BG1 cell line (AID 743079); conditions: BG1Luc4E2 cells, ERE-luciferase agonist, 22 h; series mostly up to 70.3 µM; also: nearly all actives have a fitted effect of over 20% in size; also: potency is read from the fitted curve at half-maximal effect
[5] = qHTS assay to identify small molecule antagonists of the estrogen receptor alpha (ER-alpha) signaling pathway using the BG1 cell line (AID 743080; calls by dose curve;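 also: BG1 cells stimulated with 17beta-estradiol alongside compound; nearly all actives have a fitted effect of over 25% in size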); conditions: BG1Luc4E2 ERE-luciferase antagonist mode, luminescence; series mostly up to 70.3 µM
In short: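 BG1-Luc-4E2 cells (endogenous full-length ER-alpha, 4xERE luciferase) hormone-starved 5 days in charcoal-stripped FBS, plated 4,000/well for 24 h, then compound plus 17beta-estradiol for 21.5 h at 37 C; ONE-Glo luminescence read.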

[6] = qHTS assay to identify small molecule antagonists of the estrogen receptor alpha (ER-alpha) signaling pathway using the BG1 cell line - cell viability counter screen (AID 743081); conditions: BG1Luc4E2 viability, CellTiter-Fluor, 22 h; series mostly up to 70.3 µM;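 also: compound given together with 17beta-estradiol as the ER stimulus; nearly all actives have a fitted effect of over 45% in size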; also: potency is read from the fitted curve at half-maximal effect
Aromatase (Homo sapiens) = Aromatase (Homo sapiens) (UniProt P11511); assay: qHTS assay to identify aromatase inhibitors (AID 743083); conditions: MCF-7 aro ERE, testosterone-driven ERE luciferase, 24 h; series mostly up to 70.3 µM; also: nearly all actives have a fitted effect of over 55% in size; also: potency is read from the fitted curve at half-maximal effect
Aromatase (Homo sapiens), sequence (P11511 whole entry, looked up): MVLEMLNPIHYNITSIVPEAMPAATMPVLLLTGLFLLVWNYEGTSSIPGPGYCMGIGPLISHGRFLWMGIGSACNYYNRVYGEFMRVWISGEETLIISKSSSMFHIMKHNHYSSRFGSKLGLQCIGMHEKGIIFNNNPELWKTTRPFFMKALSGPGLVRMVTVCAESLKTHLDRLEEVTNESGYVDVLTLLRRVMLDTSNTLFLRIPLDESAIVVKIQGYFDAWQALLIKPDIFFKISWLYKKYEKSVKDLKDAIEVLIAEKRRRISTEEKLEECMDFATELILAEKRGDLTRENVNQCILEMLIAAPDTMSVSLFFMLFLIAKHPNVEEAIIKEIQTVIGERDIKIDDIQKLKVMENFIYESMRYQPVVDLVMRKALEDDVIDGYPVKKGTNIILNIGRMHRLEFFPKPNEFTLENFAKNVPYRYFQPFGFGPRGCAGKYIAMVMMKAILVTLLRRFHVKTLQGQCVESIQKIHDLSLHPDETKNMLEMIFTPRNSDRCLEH

[7] = qHTS assay to identify aromatase inhibitors - cell viability counter screen (AID 743084); conditions: MCF-7 aro ERE viability, CellTiter-Fluor, 24 h; series mostly up to 70.3 µM;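 also: cells stimulated with testosterone during compound exposure; nearly all actives have a fitted effect of over 55% in size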; also: potency is read from the fitted curve at half-maximal effect
[8] = system: thyroid hormone receptor (rat, GH3 cells); assay: qHTS assay to identify small molecule agonists of the thyroid receptor (TR) signaling pathway (AID 743066; calls by dose curve); conditions: GH3.TRE-Luc cells, TR agonist luciferase, 24 h; series mostly up to 83.9 µM
[9] = target: Estrogen receptor (Homo sapiens) (UniProt P03372); assay: qHTS assay to identify small molecule antagonists of the estrogen receptor alpha (ER-alpha) signaling pathway (AID 743069; active = well fitted curve in the direction sought with a large enough effect in the signal ratio in the repeat runs, not every such curve was filed as active; inconclusive = weak or mixed curves, or effect the other way; inactive = no such curve, though single readings can be large or run the other way; the % refers to the signal ratio; also: potency is read from the fitted curve at half-maximal effect); conditions: HEK293 ER-alpha-UAS-bla, beta-lactamase ratio, antagonist mode; series mostly up to 69.4 µM
In short: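 Screening used a UAS-driven beta-lactamase reporter integrated into HEK293 cells expressing ER-alpha, stimulated with 17beta-estradiol alongside test compounds over 18 hr at 37C; signal came from LiveBLAzer B/G FRET fluorescence.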

Structure (SMILES)	Potency [1]	Potency [2]	Potency [3]	Potency [4]	Potency [5]	Potency [6]	Potency (Aromatase (Homo sapiens))	Potency [7]	outcome [8]	Potency [9]
C#C[C@]1(O)CC[C@H]2[C@@H]3[C@H](C)CC4=C(CCC(=O)C4)[C@H]3CC[C@@]21C	26.6 µM (active)	inactive	0.0134 µM [inconclusive] (active)	0.0038 µM (active)	inactive	inactive	inactive	inactive	–	–
O=c1c(O)c(-c2ccc(O)cc2O)oc2cc(O)cc(O)c12	–	inactive	inactive	–	inactive	inactive	inactive	–	inactive	–
O=C(Nc1ccc2c(O)c(N=Nc3ccc(N=Nc4ccc(S(=O)(=O)O)cc4)cc3)c(S(=O)(=O)O)cc2c1)c1ccccc1	–	inactive	inactive	–	–	27.3 µM (active)	–	8.63 µM (active)	inactive	inactive
COc1cc2nc(N3CCN(C(=O)c4ccco4)CC3)nc(N)c2cc1OC	8.41 µM (active)	inactive	inactive	inactive	inactive	inactive	–	–	–	–
Nc1cc(Cl)c(O)c(Cl)c1	–	inactive	inactive	inactive	inactive	inactive	inactive	inactive	inactive	–
CCOc1ccc2ccccc2c1C(=O)N[C@@H]1C(=O)N2[C@@H]1SC(C)(C)[C@@H]2C(=O)O	–	inactive	inactive	inactive	inactive	inactive	inactive	inactive	inactive	inactive
CC(C)(C)c1ccc(C(O)CCCN2CCC(C(O)(c3ccccc3)c3ccccc3)CC2)cc1 (centres undefined)	–	inactive	inactive	inactive	inactive	inactive	inactive and 29.8 µM (active)	inactive	inactive	inactive
C[C@H]1NCc2cc(-c3ccc4c(=O)c(C(=O)O)cn(C5CC5)c4c3OC(F)F)ccc21	–	–	inactive	inactive	inactive	inactive	inactive	inactive	inactive	inactive
Cc1cc(C)c(/C=C2\C(=O)Nc3ccccc32)[nH]1	–	inactive	–	inactive	–	–	inactive	inactive	inactive	26.8 µM [inconclusive] (active)
CCOC(=O)c1ccc(C2CCC(NC[C@H](O)COc3ccc(O)c(NS(C)(=O)=O)c3)CC2)cc1 (some centres undefined)	28.3 µM (active)	–	–	–	–	inactive	–	–	–	–
CC(C)CCOC(=O)/C=C/c1ccccc1	–	–	inactive	24.4 µM (active)	–	inactive	inactive	inactive	inactive	inactive
C#C[C@]1(OC(C)=O)CC[C@H]2[C@@H]3CCC4=C/C(=N/O)CC[C@@H]4[C@H]3CC[C@@]21CC	21.1 µM (active)	inactive	0.952 µM [inconclusive] (active)	0.106 µM (active)	inactive	inactive	23.7 µM (active)	–	–	–
O=C1CCc2ccc(OCCCCN3CCN(c4cccc(Cl)c4Cl)CC3)cc2N1	11.9 µM (active)	23.9 µM (active)	–	–	–	–	inactive	inactive	–	–
c1ccc(C(O[C@@H]2CCCN(CCc3ccc4c(c3)OCO4)C2)c2ccccc2)cc1	30.6 µM (active)	–	inactive	–	–	inactive	–	–	–	inactive
O=C(O)c1cc(O)c2ccccc2c1O	–	inactive	inactive	–	–	–	9.69 µM (active)	15.4 µM (active)	inactive	–
Cc1cc(C(C)(C)C)c(O)c(C)c1Cn1c(=O)n(Cc2c(C)cc(C(C)(C)C)c(O)c2C)c(=O)n(Cc2c(C)cc(C(C)(C)C)c(O)c2C)c1=O	–	inactive	inactive	inactive	inactive	inactive	–	inactive	inactive	17.4 µM [inconclusive] (active)
CCCCCC/C=C\CCCCCCCC(=O)O	–	inactive	inactive	inactive	inactive	inactive	inactive	inactive	–	inactive
O=C(O)CN(CCN(CC(=O)O)CC(=O)O)CC(=O)O	–	inactive	–	–	–	inactive	inactive	inactive	–	–
Cc1c(F)c(N2CCNC(C)C2)cc2c1c(=O)c(C(=O)O)cn2C1CC1 (centres undefined)	–	inactive	inactive	inactive	inactive	inactive	inactive	inactive	–	inactive
CC(N=C(NC#N)Nc1ccncc1)C(C)(C)C (centres undefined)	–	inactive	–	–	–	inactive	–	inactive	inactive	–
CC1=CCC(=C(C)C)CC1	–	inactive	inactive	68.6 µM (active)	inactive	inactive	inactive	inactive	–	inactive
CNC(=O)c1ccccc1Sc1ccc2c(/C=C/c3ccccn3)n[nH]c2c1	–	–	–	–	–	–	inactive	–	inactive	–
S=C([S-])NCCNC(=S)[S-].S=C([S-])NCCNC(=S)[S-].[Mn+2].[Zn+2]	–	–	–	–	–	–	inactive	inactive	inactive	–
CC[C@H](C)COC(=O)/C=C/c1ccc(N=Cc2ccc(OC)cc2)cc1	–	–	inactive	2.73 µM (active)	–	inactive	–	–	inactive	–
